TEAD-YAP block: TEAD-YAP interaction inhibition, primary screen, TEAD-YAP interaction inhibitor project, luminescence, HEK-TIYL cells; TEAD-Gal4/YAP UAS-luciferase luminescence; inhibition, % at 9.12 µM; 640,000 compounds, 1.4% hits; in the data active = inhibition above about 32%;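 note: 0% = median of test compound wells and 100% = reference inhibitor wells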
GPR151 ag: activators of human GPR151, primary screen, cell-based, PathHunter beta-arrestin, luminescence; G-protein coupled receptor 151 (Homo sapiens), Q8TDV0; PathHunter beta-arrestin GPR151 cells; activation, % at 11.2 µM; 650,000 compounds, 1% hits; AID 1508602, 2020; in the data active = activation above about 4.9%;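 note: 0% = median of compound wells and 100% = cells with positive control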
MITF primary: MITF inhibitors, primary screen, biochemical, AlphaScreen, human | Microphthalmia-associated transcription factor (Homo sapiens), O75030 | AlphaScreen MITF homodimerization, bead proximity signal | inhibition, % at 2.6 µM | 650,000 compounds, 0.91% hits | AID 1259374, 2018; in the data active = inhibition above about 50%;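 note: 0% = vehicle wells with protein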
Target sequence (O75030 whole entry, looked up): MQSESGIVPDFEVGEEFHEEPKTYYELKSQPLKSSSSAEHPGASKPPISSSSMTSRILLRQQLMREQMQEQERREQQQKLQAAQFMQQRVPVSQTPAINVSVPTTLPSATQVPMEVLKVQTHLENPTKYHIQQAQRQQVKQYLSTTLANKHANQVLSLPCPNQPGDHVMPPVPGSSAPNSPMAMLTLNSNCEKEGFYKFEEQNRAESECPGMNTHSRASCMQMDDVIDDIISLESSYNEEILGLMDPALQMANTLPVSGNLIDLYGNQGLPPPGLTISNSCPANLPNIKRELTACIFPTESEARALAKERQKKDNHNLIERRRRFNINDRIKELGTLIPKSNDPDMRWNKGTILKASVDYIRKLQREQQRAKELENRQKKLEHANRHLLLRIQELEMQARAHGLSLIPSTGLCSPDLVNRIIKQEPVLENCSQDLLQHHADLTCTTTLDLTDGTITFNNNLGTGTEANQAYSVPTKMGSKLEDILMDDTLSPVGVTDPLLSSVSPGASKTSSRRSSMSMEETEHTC
FBW7 activator: FBW7 E3 ligase activators, primary screen, biochemical, AlphaScreen, human; AlphaScreen FBW7–phospho-cyclin E peptide binding, activator screen; 650,000 compounds, 0.13% hits; normalized activity (activation), % at 26.1 µM; F-box/WD repeat-containing protein 7 (Homo sapiens), Q969H0; in the data active = normalized activity above about 1.9%;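 note: purified mutant Fbw7 with reduced substrate affinity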
* hit, by the source's call; ! = not confirmed by another sample. The list is not random: actives were taken first. Their share in the collection is about 3.4%.

O=c1c(O)c(-c2ccc(O)c(O)c2)oc2c(O)c(O)cc(O)c12 was read as TEAD-YAP block -18, GPR151 ag 4, MITF primary 57* and FBW7 activator 0.
`O=c1c2ccccc2nc(/C=C/c2ccc([N+](=O)[O-])cc2)n1-c1ccccc1` gave TEAD-YAP block 5, GPR151 ag -2, MITF primary 22 and FBW7 activator 0.
CCN1CCC(O)(c2ccccc2)C(C(=O)c2ccccc2)C1 (stereo unspecified) was read as TEAD-YAP block 4, GPR151 ag -1, MITF primary 9 and FBW7 activator 2.0*.
COc1cccc(CN2CCN(C(C)C)CC2)c1 was read as TEAD-YAP block 4, GPR151 ag 1, MITF primary 46 and FBW7 activator 0.
For O=C(C1CC(c2ccccc2F)=NO1)N1CCC2(CC1)OCCO2 (stereo unspecified) the results were TEAD-YAP block -38, GPR151 ag -1, MITF primary 8 and FBW7 activator 0.
`O=[N+]([O-])c1ccccc1CN1CCN(Cc2ccccc2)CC1` gave TEAD-YAP block -10, GPR151 ag 2, MITF primary 17 and FBW7 activator 0.
For CC(=O)[C@H]1CCC2C3CC[C@H]4C[C@H](O)CC[C@]4(C)C3CC[C@@]21C (stereo partly specified) the results were TEAD-YAP block -6, GPR151 ag 4, MITF primary -9 and FBW7 activator 0.
For Cc1cccc(CN2CCN(C(=O)COc3ccc(Br)cc3)CC2)c1 the results were TEAD-YAP block 14, GPR151 ag 1, MITF primary 40 and FBW7 activator 0.
For c1ccc2cc(-c3ccc4c(c3)COC3(CCNCC3)O4)ccc2c1 the results were TEAD-YAP block 84*, GPR151 ag 0, MITF primary -18 and FBW7 activator -1.
CC(=O)NC1C(OC2OC(CC(O)C3OC(n4ccc(=O)[nH]c4=O)C(O)C3O)C(O)C(O)C2NC(=O)/C=C\CCCCCCCCCC(C)C)OC(CO)C(O)C1O (stereo unspecified) was read as TEAD-YAP block 64*, GPR151 ag 0, MITF primary -3 and FBW7 activator 0.
`CCOc1ccc(N2C(=O)/C(=C/c3ccc(C)o3)C(=O)NC2=S)cc1` gave TEAD-YAP block -1, GPR151 ag 1, MITF primary 14 and FBW7 activator 0.
`CC(=O)O[C@H]1CC[C@]2(C=O)C3CC[C@]4(C)[C@@H](C5=CC(=O)OC5)CC[C@]4(O)[C@@H]3CC[C@]2(O)C1` (stereo partly specified) gave TEAD-YAP block 102*, GPR151 ag 0, MITF primary 5 and FBW7 activator 0.
Screening Cc1ccc(N2C(=O)/C(=C\C=C\c3ccco3)C(=O)NC2=S)cc1 returned TEAD-YAP block -1, GPR151 ag -1, MITF primary 59* and FBW7 activator 0.
`CCOc1ccc(NC(=O)CN2C(=O)C(C)N=C(c3ccccc3)c3ccccc32)cc1` (stereo unspecified) gave TEAD-YAP block 8, GPR151 ag 1, MITF primary -1 and FBW7 activator 0.
For C[C@@H]1O[C@@H](O[C@H]2CC[C@]3(C=O)C4CC[C@]5(C)[C@@H](C6=CC(=O)OC6)CC[C@]5(O)C4CC[C@]3(O)C2)[C@H](O)[C@H](O)[C@H]1O (stereo partly specified) the results were TEAD-YAP block 101*, GPR151 ag -1, MITF primary -3 and FBW7 activator 0.
CCCCC12CN3CN(CC(C)(C3)C1=O)C2 was read as TEAD-YAP block 10, GPR151 ag 0, MITF primary -9 and FBW7 activator 0.
For CC[C@@]1(O)C(=O)OCc2c1cc1n(c2=O)Cc2cc3c(O)cccc3nc2-1 the results were TEAD-YAP block 78*, GPR151 ag -2, MITF primary 34 and FBW7 activator 0.
C=CCOC(=O)C1=C(C)OC(N)=C(C(=O)OC)C12C(=O)Nc1ccc(Br)cc12 (stereo unspecified) was read as TEAD-YAP block 5, GPR151 ag -1, MITF primary 11 and FBW7 activator 1.
For O=C1NC(=S)NC(=O)C1=Cc1cc2c(cc1[N+](=O)[O-])OCO2 the results were TEAD-YAP block -1, GPR151 ag 0, MITF primary 86* and FBW7 activator -1.
COc1ccc(N2C(=O)NC(=O)/C(=C/c3ccc(Br)o3)C2=O)cc1 was read as TEAD-YAP block 3, GPR151 ag 3, MITF primary 73* and FBW7 activator 0.
`CC[N+](CC)=c1scc(-c2ccc([N+](=O)[O-])cc2)s1` gave TEAD-YAP block 48*, GPR151 ag 1, MITF primary 10 and FBW7 activator 0.

Bioassay records deposited in PubChem by The Scripps Research Institute Molecular Screening Center.
